Assays:
Assay in all cases: DAPPL (digital affinity profiling via proximity ligation, sequencing); 10 mM Tris-HCl pH 7.5, 50 mM NaCl, 1 mM DTT, 4% glycerol, room temperature, 30 min; GST-TFs on glutathione beads, 16-mer random dsDNA library, 0.1% formaldehyde crosslink after washing; high values mean tight binding
Settings in all cases: protein: recombinant; tags: N-terminal GST; dsDNA, one strand shown
ERF = biological target: T1, ERF (Homo sapiens, UniProt P50548 1-548)
T1 sequence: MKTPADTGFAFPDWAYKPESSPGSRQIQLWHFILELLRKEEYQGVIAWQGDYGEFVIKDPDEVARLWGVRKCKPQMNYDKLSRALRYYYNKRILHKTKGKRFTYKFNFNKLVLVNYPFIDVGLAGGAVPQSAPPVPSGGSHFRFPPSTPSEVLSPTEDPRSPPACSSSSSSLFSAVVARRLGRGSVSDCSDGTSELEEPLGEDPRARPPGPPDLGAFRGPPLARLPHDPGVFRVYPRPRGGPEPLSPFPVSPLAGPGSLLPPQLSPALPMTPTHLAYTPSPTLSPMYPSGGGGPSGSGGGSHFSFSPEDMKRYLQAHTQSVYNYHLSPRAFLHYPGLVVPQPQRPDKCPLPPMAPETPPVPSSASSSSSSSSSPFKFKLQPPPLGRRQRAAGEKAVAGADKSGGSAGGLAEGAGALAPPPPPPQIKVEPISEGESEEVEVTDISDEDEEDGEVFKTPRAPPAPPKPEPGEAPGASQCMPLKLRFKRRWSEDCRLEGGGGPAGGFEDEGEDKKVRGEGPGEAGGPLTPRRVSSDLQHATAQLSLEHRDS
How it was run: (§1)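 A tag-only sample was pooled with DNA-barcoded human transcription factors that had been expressed in yeast as GST fusions and captured on glutathione beads. The pools were incubated for 30 min at room temperature with 200 nmole of a random double-stranded 16-mer DNA library in Tris/NaCl/DTT/glycerol buffer, then washed, crosslinked with 0.1% formaldehyde, proximity-ligated (BsaI/T4 ligase, 1 h, 37 °C), PCR-amplified and sequenced on an Illumina NextSeq500. Binding signal is each hexamer's read frequency for a factor divided by its frequency for the tag-only sample.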

ETV3L = biological target: T2, ETV3L (Homo sapiens, UniProt Q6ZN32 1-361)
T2 sequence: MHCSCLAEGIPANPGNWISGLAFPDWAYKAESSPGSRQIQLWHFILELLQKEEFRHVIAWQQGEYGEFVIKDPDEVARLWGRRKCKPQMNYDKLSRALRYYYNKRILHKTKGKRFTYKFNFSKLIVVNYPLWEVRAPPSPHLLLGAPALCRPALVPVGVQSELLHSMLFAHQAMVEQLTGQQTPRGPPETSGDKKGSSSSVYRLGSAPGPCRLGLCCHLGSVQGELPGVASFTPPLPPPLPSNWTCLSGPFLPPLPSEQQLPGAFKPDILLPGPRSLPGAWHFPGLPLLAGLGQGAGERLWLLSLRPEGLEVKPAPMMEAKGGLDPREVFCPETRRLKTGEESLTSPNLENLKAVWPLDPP
How it was run: as §1

ETS2 = biological target: T3, ETS2 (Homo sapiens, UniProt P15036 1-469)
T3 sequence: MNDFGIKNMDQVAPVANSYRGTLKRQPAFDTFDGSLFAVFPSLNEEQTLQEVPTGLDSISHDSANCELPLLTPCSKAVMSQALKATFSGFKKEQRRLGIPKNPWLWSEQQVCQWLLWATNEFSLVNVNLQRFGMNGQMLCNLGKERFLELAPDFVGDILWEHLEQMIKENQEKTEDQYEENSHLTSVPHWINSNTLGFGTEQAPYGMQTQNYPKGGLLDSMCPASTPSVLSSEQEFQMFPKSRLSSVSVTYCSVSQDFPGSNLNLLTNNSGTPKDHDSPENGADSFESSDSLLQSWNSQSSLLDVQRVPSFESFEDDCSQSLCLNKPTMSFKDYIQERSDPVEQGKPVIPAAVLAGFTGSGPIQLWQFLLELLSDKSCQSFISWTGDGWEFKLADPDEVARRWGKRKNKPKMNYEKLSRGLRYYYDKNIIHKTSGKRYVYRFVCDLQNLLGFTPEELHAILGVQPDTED
How it was run: as §1

SPDEF = biological target: T4, SPDEF (Homo sapiens, UniProt O95238 1-335)
T4 sequence: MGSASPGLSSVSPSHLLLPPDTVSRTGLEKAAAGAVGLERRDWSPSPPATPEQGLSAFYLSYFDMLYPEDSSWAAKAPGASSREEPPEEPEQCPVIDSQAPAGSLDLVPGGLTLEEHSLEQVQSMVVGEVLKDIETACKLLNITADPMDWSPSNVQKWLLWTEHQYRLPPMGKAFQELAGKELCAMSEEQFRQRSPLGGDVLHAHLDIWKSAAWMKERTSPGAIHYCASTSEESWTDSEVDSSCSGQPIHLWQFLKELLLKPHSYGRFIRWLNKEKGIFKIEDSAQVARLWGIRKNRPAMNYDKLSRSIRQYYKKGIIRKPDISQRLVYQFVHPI
How it was run: as §1

ETV7 = biological target: T5, ETV7 (Homo sapiens, UniProt Q9Y603 1-341)
T5 sequence: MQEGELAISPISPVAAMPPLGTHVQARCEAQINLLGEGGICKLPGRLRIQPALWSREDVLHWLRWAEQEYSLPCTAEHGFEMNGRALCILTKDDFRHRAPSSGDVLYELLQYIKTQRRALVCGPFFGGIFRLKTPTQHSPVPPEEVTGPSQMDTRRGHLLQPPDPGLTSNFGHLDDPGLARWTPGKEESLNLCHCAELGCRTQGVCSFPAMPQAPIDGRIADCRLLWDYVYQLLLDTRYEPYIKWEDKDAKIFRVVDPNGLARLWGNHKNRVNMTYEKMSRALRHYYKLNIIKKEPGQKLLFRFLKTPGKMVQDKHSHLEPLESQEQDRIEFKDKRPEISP
How it was run: as §1

ELF5 = biological target: T6, ELF5 (Homo sapiens, UniProt Q9UKW6-2 1-255)
T6 sequence: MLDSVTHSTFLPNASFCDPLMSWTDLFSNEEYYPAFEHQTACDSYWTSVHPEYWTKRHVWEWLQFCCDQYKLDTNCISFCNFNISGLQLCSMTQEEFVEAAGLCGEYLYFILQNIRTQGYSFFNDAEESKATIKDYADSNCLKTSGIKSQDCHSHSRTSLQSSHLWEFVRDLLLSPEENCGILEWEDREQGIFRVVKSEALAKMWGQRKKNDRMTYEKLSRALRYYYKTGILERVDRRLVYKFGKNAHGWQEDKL
How it was run: as §1

ETV3 = biological target: T7, ETV3 (Homo sapiens, UniProt P41162-2 1-143)
T7 sequence: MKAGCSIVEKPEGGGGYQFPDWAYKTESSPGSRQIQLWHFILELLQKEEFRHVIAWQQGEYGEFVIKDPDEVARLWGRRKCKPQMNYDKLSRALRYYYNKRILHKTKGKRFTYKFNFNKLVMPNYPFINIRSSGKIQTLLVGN
How it was run: as §1

ETV6 = ETV6 (Homo sapiens, UniProt P41212 1-452)
Chain of ETV6 (P41212 whole entry): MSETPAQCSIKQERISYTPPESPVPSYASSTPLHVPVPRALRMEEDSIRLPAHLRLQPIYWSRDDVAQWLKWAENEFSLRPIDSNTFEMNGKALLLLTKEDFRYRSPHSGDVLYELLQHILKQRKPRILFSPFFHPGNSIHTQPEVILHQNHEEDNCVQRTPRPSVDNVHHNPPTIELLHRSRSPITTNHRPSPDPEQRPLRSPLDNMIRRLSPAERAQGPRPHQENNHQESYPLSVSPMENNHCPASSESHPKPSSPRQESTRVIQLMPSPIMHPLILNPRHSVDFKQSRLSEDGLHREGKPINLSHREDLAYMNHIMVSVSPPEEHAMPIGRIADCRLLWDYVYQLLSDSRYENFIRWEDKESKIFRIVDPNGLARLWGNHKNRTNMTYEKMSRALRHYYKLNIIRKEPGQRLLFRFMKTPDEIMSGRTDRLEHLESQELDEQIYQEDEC
How it was run: as §1

Sequence	binding signal (ERF)	binding signal (ETV3L)	binding signal (ETS2)	binding signal (SPDEF)	binding signal (ETV7)	binding signal (ELF5)	binding signal (ETV3)	binding signal (ETV6)
CGTATG	1.02 fold enrichment (6-mer frequency, TF over GST control)	1.07 fold enrichment (6-mer frequency, TF over GST control)	1.11 fold enrichment (6-mer frequency, TF over GST control)	1.05 fold enrichment (6-mer frequency, TF over GST control)	1.03 fold enrichment (6-mer frequency, TF over GST control)	1.04 fold enrichment (6-mer frequency, TF over GST control)	1.13 fold enrichment (6-mer frequency, TF over GST control)	1.02 fold enrichment (6-mer frequency, TF over GST control)
GCGCTC	1.2 fold enrichment (6-mer frequency, TF over GST control)	1.19 fold enrichment (6-mer frequency, TF over GST control)	1.2 fold enrichment (6-mer frequency, TF over GST control)	1.07 fold enrichment (6-mer frequency, TF over GST control)	1.04 fold enrichment (6-mer frequency, TF over GST control)	1.05 fold enrichment (6-mer frequency, TF over GST control)	1.08 fold enrichment (6-mer frequency, TF over GST control)	1.02 fold enrichment (6-mer frequency, TF over GST control)
TGCCTA	1.09 fold enrichment (6-mer frequency, TF over GST control)	1.16 fold enrichment (6-mer frequency, TF over GST control)	1.16 fold enrichment (6-mer frequency, TF over GST control)	1.03 fold enrichment (6-mer frequency, TF over GST control)	1.01 fold enrichment (6-mer frequency, TF over GST control)	1 fold enrichment (6-mer frequency, TF over GST control)	1.07 fold enrichment (6-mer frequency, TF over GST control)	1.07 fold enrichment (6-mer frequency, TF over GST control)
ACCTTC	1.92 fold enrichment (6-mer frequency, TF over GST control)	1.75 fold enrichment (6-mer frequency, TF over GST control)	1.89 fold enrichment (6-mer frequency, TF over GST control)	2.02 fold enrichment (6-mer frequency, TF over GST control)	1.79 fold enrichment (6-mer frequency, TF over GST control)	2.19 fold enrichment (6-mer frequency, TF over GST control)	1.8 fold enrichment (6-mer frequency, TF over GST control)	1.96 fold enrichment (6-mer frequency, TF over GST control)
TCCAAA	1.14 fold enrichment (6-mer frequency, TF over GST control)	1.18 fold enrichment (6-mer frequency, TF over GST control)	1.16 fold enrichment (6-mer frequency, TF over GST control)	1.15 fold enrichment (6-mer frequency, TF over GST control)	1.14 fold enrichment (6-mer frequency, TF over GST control)	1.15 fold enrichment (6-mer frequency, TF over GST control)	1.2 fold enrichment (6-mer frequency, TF over GST control)	1.14 fold enrichment (6-mer frequency, TF over GST control)
CCGGCC	1.06 fold enrichment (6-mer frequency, TF over GST control)	1.19 fold enrichment (6-mer frequency, TF over GST control)	1.05 fold enrichment (6-mer frequency, TF over GST control)	1.38 fold enrichment (6-mer frequency, TF over GST control)	1.16 fold enrichment (6-mer frequency, TF over GST control)	1.22 fold enrichment (6-mer frequency, TF over GST control)	1.24 fold enrichment (6-mer frequency, TF over GST control)	1.11 fold enrichment (6-mer frequency, TF over GST control)
ATTCAG	1.15 fold enrichment (6-mer frequency, TF over GST control)	1.2 fold enrichment (6-mer frequency, TF over GST control)	1.14 fold enrichment (6-mer frequency, TF over GST control)	1.05 fold enrichment (6-mer frequency, TF over GST control)	1.02 fold enrichment (6-mer frequency, TF over GST control)	1.08 fold enrichment (6-mer frequency, TF over GST control)	1.12 fold enrichment (6-mer frequency, TF over GST control)	1.02 fold enrichment (6-mer frequency, TF over GST control)
GAATTC	1.38 fold enrichment (6-mer frequency, TF over GST control)	1.41 fold enrichment (6-mer frequency, TF over GST control)	1.33 fold enrichment (6-mer frequency, TF over GST control)	1.33 fold enrichment (6-mer frequency, TF over GST control)	1.32 fold enrichment (6-mer frequency, TF over GST control)	1.32 fold enrichment (6-mer frequency, TF over GST control)	1.35 fold enrichment (6-mer frequency, TF over GST control)	1.2 fold enrichment (6-mer frequency, TF over GST control)
CATATC	1.42 fold enrichment (6-mer frequency, TF over GST control)	1.38 fold enrichment (6-mer frequency, TF over GST control)	1.36 fold enrichment (6-mer frequency, TF over GST control)	1.76 fold enrichment (6-mer frequency, TF over GST control)	1.24 fold enrichment (6-mer frequency, TF over GST control)	1.32 fold enrichment (6-mer frequency, TF over GST control)	1.32 fold enrichment (6-mer frequency, TF over GST control)	1.26 fold enrichment (6-mer frequency, TF over GST control)
TAGATT	1.37 fold enrichment (6-mer frequency, TF over GST control)	1.31 fold enrichment (6-mer frequency, TF over GST control)	1.13 fold enrichment (6-mer frequency, TF over GST control)	1.15 fold enrichment (6-mer frequency, TF over GST control)	1.22 fold enrichment (6-mer frequency, TF over GST control)	1.11 fold enrichment (6-mer frequency, TF over GST control)	1 fold enrichment (6-mer frequency, TF over GST control)	1.17 fold enrichment (6-mer frequency, TF over GST control)
GTTACA	1.24 fold enrichment (6-mer frequency, TF over GST control)	1.06 fold enrichment (6-mer frequency, TF over GST control)	1.2 fold enrichment (6-mer frequency, TF over GST control)	1.21 fold enrichment (6-mer frequency, TF over GST control)	1.12 fold enrichment (6-mer frequency, TF over GST control)	1.14 fold enrichment (6-mer frequency, TF over GST control)	1.09 fold enrichment (6-mer frequency, TF over GST control)	1.07 fold enrichment (6-mer frequency, TF over GST control)
GAAGTG	1.48 fold enrichment (6-mer frequency, TF over GST control)	1.53 fold enrichment (6-mer frequency, TF over GST control)	1.55 fold enrichment (6-mer frequency, TF over GST control)	1.47 fold enrichment (6-mer frequency, TF over GST control)	1.7 fold enrichment (6-mer frequency, TF over GST control)	1.79 fold enrichment (6-mer frequency, TF over GST control)	1.75 fold enrichment (6-mer frequency, TF over GST control)	1.93 fold enrichment (6-mer frequency, TF over GST control)
TATCTA	1.27 fold enrichment (6-mer frequency, TF over GST control)	1.18 fold enrichment (6-mer frequency, TF over GST control)	1.26 fold enrichment (6-mer frequency, TF over GST control)	1.23 fold enrichment (6-mer frequency, TF over GST control)	1.26 fold enrichment (6-mer frequency, TF over GST control)	1.18 fold enrichment (6-mer frequency, TF over GST control)	1.29 fold enrichment (6-mer frequency, TF over GST control)	1.28 fold enrichment (6-mer frequency, TF over GST control)
ACCTGG	1.17 fold enrichment (6-mer frequency, TF over GST control)	1.33 fold enrichment (6-mer frequency, TF over GST control)	1.26 fold enrichment (6-mer frequency, TF over GST control)	1.2 fold enrichment (6-mer frequency, TF over GST control)	1.29 fold enrichment (6-mer frequency, TF over GST control)	1.19 fold enrichment (6-mer frequency, TF over GST control)	1.21 fold enrichment (6-mer frequency, TF over GST control)	1.28 fold enrichment (6-mer frequency, TF over GST control)
CGATAC	1.2 fold enrichment (6-mer frequency, TF over GST control)	1.18 fold enrichment (6-mer frequency, TF over GST control)	1.19 fold enrichment (6-mer frequency, TF over GST control)	1.29 fold enrichment (6-mer frequency, TF over GST control)	1.02 fold enrichment (6-mer frequency, TF over GST control)	1.1 fold enrichment (6-mer frequency, TF over GST control)	1.15 fold enrichment (6-mer frequency, TF over GST control)	1.09 fold enrichment (6-mer frequency, TF over GST control)

Source: publication PMC7862700, “An all-to-all approach to the identification of sequence-specific readers for epigenetic DNA modifications on cytosine”
